# From ChEMBL document CHEMBL2218924, “A broad activity screen in support of a chemogenomic map for kinase signalling research and drug discovery” (Biochem J, 2013)
# Experiments:
# [1] = target: Serine/threonine-protein kinase PLK3 (Homo sapiens) (UniProt Q9H4B4); conditions: at 1 µM
# [2] = target: Serine/threonine-protein kinase PLK3 (Homo sapiens) (UniProt Q9H4B4); conditions: at 10 µM
# [3] = target: T1, cAMP-dependent protein kinase catalytic subunit PRKX (Homo sapiens) (UniProt P51817); conditions: at 1 µM
# T1 sequence (whole entry): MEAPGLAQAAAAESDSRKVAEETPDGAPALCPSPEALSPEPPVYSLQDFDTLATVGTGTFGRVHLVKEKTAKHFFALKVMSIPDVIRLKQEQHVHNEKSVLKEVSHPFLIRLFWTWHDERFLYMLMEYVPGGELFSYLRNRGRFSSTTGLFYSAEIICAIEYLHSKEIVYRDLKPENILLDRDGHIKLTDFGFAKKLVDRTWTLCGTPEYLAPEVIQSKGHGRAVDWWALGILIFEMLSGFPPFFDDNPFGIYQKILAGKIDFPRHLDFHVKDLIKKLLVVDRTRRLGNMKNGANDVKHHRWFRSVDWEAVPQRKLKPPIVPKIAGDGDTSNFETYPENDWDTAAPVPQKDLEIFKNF
# [4] = target: T1, cAMP-dependent protein kinase catalytic subunit PRKX (Homo sapiens); conditions: at 10 µM
# [5] = target: Protein-tyrosine kinase 2-beta (Homo sapiens) (UniProt Q14289); conditions: at 1 µM
# [6] = target: Protein-tyrosine kinase 2-beta (Homo sapiens) (UniProt Q14289); conditions: at 10 µM
# [7] = target: Receptor-interacting serine/threonine-protein kinase 2 (Homo sapiens) (UniProt O43353); conditions: at 1 µM
# [8] = target: Receptor-interacting serine/threonine-protein kinase 2 (Homo sapiens) (UniProt O43353); conditions: at 10 µM
# [9] = target: Rho-associated protein kinase 1 (Homo sapiens) (UniProt Q13464); conditions: at 1 µM
# [10] = target: Rho-associated protein kinase 1 (Homo sapiens) (UniProt Q13464); conditions: at 10 µM
# [11] = target: Rho-associated protein kinase 2 (Homo sapiens) (UniProt O75116); conditions: at 1 µM
# [12] = target: Rho-associated protein kinase 2 (Homo sapiens) (UniProt O75116); conditions: at 10 µM
# [13] = target: Proto-oncogene tyrosine-protein kinase receptor Ret (Homo sapiens) (UniProt P07949); conditions: at 1 µM
# [14] = target: Proto-oncogene tyrosine-protein kinase receptor Ret (Homo sapiens) (UniProt P07949); conditions: at 10 µM
# [15] = target: Macrophage-stimulating protein receptor (Homo sapiens) (UniProt Q04912); conditions: at 1 µM
# [16] = target: Macrophage-stimulating protein receptor (Homo sapiens) (UniProt Q04912); conditions: at 10 µM
# [17] = target: Proto-oncogene tyrosine-protein kinase ROS (Homo sapiens) (UniProt P08922); conditions: at 1 µM
# [18] = target: Proto-oncogene tyrosine-protein kinase ROS (Homo sapiens) (UniProt P08922); conditions: at 10 µM
# [19] = target: T2, Tyrosine-protein kinase receptor TYRO3 (Homo sapiens) (UniProt Q06418); conditions: at 1 µM
# T2 sequence (whole entry): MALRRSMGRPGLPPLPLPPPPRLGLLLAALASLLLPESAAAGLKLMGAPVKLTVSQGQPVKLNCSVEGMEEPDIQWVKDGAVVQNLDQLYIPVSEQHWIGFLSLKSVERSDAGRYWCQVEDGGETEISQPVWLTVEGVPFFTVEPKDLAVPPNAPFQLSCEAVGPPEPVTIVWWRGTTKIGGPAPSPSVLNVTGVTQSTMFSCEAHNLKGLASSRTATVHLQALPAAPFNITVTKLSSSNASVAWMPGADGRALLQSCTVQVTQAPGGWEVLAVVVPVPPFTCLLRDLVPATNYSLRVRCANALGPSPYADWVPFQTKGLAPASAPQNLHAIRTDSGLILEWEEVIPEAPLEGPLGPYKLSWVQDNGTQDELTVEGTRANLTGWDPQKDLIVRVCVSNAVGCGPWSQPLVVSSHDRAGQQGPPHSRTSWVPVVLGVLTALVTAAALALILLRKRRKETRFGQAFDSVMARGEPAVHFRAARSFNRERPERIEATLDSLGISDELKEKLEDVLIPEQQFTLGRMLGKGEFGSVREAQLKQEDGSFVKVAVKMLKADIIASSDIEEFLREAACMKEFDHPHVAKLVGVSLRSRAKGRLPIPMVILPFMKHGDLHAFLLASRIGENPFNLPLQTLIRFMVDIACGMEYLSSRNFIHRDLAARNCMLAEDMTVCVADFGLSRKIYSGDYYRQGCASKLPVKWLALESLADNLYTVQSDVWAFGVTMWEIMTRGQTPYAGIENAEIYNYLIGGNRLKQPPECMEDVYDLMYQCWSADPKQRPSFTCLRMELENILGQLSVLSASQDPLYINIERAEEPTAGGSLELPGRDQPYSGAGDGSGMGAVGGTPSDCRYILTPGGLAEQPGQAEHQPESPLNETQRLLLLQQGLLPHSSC
# [20] = target: T2, Tyrosine-protein kinase receptor TYRO3 (Homo sapiens); conditions: at 10 µM
# Rho-associated protein kinase 2 (Homo sapiens), sequence (O75116 whole entry, looked up): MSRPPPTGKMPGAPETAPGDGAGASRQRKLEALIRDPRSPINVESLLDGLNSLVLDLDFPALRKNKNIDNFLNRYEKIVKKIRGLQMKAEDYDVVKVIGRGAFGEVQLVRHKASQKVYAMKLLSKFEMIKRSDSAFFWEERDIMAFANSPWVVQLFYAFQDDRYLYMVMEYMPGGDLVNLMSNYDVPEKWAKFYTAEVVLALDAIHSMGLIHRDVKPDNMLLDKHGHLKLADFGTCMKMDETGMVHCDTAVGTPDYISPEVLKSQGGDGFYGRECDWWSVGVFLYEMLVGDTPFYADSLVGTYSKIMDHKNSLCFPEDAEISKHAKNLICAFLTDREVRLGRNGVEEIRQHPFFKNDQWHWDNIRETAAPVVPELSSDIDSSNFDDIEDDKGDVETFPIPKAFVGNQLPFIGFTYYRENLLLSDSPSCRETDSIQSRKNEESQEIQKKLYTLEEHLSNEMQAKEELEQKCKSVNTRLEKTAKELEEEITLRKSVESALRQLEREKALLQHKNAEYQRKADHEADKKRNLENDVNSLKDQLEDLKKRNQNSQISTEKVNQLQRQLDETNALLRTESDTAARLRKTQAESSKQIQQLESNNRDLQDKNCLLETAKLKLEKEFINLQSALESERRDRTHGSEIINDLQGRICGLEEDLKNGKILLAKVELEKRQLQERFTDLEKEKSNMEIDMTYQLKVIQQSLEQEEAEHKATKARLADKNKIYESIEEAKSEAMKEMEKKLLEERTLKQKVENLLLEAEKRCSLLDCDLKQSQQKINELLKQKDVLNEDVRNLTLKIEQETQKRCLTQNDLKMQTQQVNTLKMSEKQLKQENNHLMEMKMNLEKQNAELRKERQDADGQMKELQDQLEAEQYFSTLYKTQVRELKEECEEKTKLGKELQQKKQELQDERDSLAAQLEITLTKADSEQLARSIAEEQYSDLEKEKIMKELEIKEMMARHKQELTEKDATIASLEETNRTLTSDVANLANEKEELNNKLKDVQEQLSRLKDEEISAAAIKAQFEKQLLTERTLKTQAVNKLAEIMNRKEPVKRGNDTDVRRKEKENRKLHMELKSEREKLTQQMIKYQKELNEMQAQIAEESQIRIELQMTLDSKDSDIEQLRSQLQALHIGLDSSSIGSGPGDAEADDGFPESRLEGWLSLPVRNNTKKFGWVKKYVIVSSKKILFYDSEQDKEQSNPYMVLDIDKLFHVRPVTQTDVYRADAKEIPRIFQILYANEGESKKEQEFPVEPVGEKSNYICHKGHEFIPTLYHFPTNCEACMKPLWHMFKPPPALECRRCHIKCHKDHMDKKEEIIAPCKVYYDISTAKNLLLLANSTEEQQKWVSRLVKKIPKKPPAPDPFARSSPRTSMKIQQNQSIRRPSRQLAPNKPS
# Proto-oncogene tyrosine-protein kinase receptor Ret (Homo sapiens), sequence (P07949 whole entry): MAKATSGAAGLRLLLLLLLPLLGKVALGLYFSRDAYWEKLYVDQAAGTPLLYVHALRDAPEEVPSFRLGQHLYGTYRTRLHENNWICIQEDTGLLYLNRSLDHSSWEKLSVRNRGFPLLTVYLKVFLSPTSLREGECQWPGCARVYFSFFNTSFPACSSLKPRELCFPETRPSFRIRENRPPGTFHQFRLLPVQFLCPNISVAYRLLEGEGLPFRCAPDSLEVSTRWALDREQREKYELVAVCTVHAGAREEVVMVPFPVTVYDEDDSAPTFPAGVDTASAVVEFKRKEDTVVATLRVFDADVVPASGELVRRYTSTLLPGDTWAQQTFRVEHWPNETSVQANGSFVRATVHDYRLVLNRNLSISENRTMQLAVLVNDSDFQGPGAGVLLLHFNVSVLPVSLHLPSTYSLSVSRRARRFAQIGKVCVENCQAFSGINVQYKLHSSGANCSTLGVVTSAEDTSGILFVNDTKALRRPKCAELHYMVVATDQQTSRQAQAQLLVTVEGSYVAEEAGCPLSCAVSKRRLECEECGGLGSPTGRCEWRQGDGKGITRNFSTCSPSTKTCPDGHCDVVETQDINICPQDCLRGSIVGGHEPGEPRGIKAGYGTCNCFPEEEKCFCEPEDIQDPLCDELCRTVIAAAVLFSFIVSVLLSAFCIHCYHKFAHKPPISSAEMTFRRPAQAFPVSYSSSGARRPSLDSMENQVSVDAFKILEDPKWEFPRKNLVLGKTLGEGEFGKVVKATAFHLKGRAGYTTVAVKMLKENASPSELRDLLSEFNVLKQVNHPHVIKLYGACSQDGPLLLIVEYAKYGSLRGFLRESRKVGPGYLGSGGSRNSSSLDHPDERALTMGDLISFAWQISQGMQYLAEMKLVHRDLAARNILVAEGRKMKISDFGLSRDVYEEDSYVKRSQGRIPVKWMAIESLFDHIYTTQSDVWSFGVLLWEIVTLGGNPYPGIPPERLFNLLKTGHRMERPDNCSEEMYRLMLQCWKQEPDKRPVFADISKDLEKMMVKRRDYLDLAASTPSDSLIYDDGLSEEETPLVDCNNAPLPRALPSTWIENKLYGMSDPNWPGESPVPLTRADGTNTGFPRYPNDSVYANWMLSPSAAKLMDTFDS
# Macrophage-stimulating protein receptor (Homo sapiens), sequence (Q04912 25-304 limits assumed): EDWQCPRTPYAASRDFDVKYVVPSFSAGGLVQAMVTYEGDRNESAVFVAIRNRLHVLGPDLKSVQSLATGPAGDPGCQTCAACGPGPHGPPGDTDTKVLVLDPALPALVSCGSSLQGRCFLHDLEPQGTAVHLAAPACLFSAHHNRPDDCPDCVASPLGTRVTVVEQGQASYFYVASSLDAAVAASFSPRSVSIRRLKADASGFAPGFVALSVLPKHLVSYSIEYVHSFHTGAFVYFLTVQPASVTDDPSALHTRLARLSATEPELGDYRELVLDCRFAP
# Macrophage-stimulating protein receptor (Homo sapiens), sequence (Q04912 310-1400 limits assumed): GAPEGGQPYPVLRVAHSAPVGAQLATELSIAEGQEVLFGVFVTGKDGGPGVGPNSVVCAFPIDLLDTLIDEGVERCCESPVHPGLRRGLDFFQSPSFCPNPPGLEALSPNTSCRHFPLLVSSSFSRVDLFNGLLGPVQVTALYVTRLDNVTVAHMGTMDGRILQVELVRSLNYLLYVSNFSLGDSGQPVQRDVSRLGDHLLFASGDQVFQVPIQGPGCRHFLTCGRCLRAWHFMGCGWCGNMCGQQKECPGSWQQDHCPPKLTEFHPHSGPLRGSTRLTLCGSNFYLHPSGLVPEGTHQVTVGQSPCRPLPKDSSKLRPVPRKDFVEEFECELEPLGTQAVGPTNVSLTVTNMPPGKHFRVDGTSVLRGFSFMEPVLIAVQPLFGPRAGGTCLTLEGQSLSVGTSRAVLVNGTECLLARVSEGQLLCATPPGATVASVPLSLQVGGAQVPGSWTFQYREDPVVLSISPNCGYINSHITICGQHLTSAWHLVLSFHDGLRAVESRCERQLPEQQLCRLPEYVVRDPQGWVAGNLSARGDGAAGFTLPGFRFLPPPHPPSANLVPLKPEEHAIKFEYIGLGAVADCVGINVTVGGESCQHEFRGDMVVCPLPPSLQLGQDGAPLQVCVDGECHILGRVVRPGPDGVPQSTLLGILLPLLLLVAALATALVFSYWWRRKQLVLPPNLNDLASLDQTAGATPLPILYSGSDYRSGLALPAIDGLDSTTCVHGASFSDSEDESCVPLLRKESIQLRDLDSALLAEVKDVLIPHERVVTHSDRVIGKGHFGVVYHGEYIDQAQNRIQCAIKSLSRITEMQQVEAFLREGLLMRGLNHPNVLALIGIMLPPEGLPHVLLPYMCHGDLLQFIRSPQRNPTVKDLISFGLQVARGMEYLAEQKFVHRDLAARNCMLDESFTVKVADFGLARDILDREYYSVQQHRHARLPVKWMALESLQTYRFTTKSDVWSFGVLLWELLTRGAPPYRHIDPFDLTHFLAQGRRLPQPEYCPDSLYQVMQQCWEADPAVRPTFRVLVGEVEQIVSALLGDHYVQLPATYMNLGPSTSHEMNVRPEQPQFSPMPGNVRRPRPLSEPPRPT
# Serine/threonine-protein kinase PLK3 (Homo sapiens), sequence (Q9H4B4 whole entry, looked up): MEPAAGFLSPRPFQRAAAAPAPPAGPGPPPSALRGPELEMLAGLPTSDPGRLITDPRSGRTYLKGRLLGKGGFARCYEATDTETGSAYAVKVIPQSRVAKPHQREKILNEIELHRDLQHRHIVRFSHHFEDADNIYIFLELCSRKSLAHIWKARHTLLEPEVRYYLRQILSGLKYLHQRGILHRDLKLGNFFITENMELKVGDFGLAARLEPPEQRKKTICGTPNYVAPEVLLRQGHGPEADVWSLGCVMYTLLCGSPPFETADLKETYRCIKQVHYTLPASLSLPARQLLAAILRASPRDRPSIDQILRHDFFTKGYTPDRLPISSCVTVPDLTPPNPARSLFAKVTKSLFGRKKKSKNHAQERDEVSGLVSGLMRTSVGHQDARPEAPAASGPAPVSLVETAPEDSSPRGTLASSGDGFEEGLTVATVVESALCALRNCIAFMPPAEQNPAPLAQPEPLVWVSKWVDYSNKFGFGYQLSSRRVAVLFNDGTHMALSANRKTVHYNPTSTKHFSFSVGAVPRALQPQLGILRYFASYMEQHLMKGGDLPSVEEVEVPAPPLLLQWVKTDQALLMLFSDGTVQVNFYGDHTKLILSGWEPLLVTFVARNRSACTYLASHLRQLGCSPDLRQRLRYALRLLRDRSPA
# Receptor-interacting serine/threonine-protein kinase 2 (Homo sapiens), sequence (O43353 whole entry): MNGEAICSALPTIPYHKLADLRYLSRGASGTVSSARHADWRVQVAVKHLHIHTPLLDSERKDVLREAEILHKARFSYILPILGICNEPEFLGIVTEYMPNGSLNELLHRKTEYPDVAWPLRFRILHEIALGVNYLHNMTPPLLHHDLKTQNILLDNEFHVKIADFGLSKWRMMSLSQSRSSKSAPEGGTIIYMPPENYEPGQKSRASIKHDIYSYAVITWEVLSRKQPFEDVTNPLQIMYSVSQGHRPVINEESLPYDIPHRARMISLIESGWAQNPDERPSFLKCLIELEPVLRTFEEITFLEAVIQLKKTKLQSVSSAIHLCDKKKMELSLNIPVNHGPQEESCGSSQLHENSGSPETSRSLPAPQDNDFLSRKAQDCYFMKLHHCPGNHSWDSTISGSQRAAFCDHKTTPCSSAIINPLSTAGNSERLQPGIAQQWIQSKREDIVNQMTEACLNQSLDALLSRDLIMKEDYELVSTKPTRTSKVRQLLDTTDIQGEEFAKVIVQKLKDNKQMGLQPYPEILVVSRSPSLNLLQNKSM
Compound,residual activity [1],residual activity [2],residual activity [3],residual activity [4],residual activity [5],residual activity [6],residual activity [7],residual activity [8],residual activity [9],residual activity [10],residual activity [11],residual activity [12],residual activity [13],residual activity [14],residual activity [15],residual activity [16],residual activity [17],residual activity [18],residual activity [19],residual activity [20]
O=C(Nc1cccc(Nc2nccc(Nc3cccc(C(F)(F)F)c3)n2)c1)C1CC1,73% (inactive),88%,103%,51%,55%,12%,69%,71%,106%,127%,108%,88%,74%,81%,93%,38%,102%,68%,70%,89%
Cc1nc(-c2ccccc2)c(-c2ccncc2)o1,106% (inactive),96%,86%,85%,91%,79%,58%,25%,124%,108%,106%,76%,11%,7%,87%,96%,98%,97%,98%,121%
CCC(=O)Nc1ccc2ncnc(Nc3cccc(Br)c3)c2c1,89% (inactive),86%,89%,94%,126%,95%,50%,32%,115%,120%,89%,88%,86%,103%,90%,70%,92%,98%,90%,93%
O=C1Nc2cc(Br)ccc2/C1=C1/Nc2ccccc2/C1=N\O,100% (inactive),91%,73%,36%,10%,3%,78%,85%,113%,102%,90%,93%,1%,0%,79%,89%,90%,87%,81%,78%
Oc1n[nH]c2nnc(-c3c(-c4ccccc4)nn4ccccc34)cc12,96% (inactive),89%,86%,81%,102%,88%,87%,85%,121%,104%,83%,91%,102%,80%,70%,53%,91%,87%,109%,97%
Cc1nc2cc3nc(-c4cccs4)cnc3cc2n1C,101% (inactive),105%,108%,101%,123%,87%,84%,49%,102%,107%,113%,93%,65%,35%,106%,97%,109%,112%,98%,79%
O=C(Nc1cccc(Nc2cc(Nc3cccc(C(F)(F)F)c3)ncn2)c1)C1CC1,97% (inactive),90%,102%,100%,104%,63%,53%,41%,101%,99%,94%,80%,89%,95%,96%,53%,92%,88%,88%,30%
Cc1ccc(NC2=CC(=O)c3sc(C)nc3C2=O)cc1,97% (inactive),91%,102%,97%,108%,102%,81%,89%,117%,102%,87%,90%,109%,97%,79%,81%,101%,88%,98%,101%
Cn1cnc2cc3c(Nc4cccc(Br)c4)ncnc3cc21,95% (inactive),92%,108%,110%,119%,77%,26%,20%,104%,110%,93%,81%,66%,65%,88%,64%,91%,98%,59%,53%
CN(C)c1ccc(/C=C2\C(=O)Nc3ccccc32)cc1,94% (inactive),88%,92%,66%,103%,47%,103%,83%,132%,123%,112%,38%,66%,32%,91%,92%,106%,103%,100%,99%
NC(=O)c1ccc2[nH]c(-c3ccc(Oc4ccc(Cl)cc4)cc3)nc2c1,97% (inactive),91%,72%,112%,100%,86%,82%,66%,123%,118%,83%,72%,105%,85%,74%,84%,92%,84%,106%,97%
COc1cc2ncnc(Nc3ccc(Oc4ccccc4)cc3)c2cc1OC,87% (inactive),95%,92%,132%,96%,69%,28%,19%,115%,126%,104%,84%,25%,7%,92%,59%,102%,101%,14%,7%
Cn1cc(/C=C2\C(=O)Nc3ccc(S(N)(=O)=O)cc32)c2ccccc21,100% (inactive),99%,88%,59%,22%,5%,52%,51%,92%,87%,37%,13%,1%,1%,94%,82%,98%,109%,67%,53%
O=C1NC(=O)/C(=C/c2ccc3c(c2)OC(F)(F)O3)S1,94% (inactive),96%,88%,77%,135%,101%,99%,83%,95%,116%,113%,89%,91%,98%,100%,77%,105%,108%,96%,105%
Cc1ccc(S(=O)(=O)/C=C/C#N)cc1,103% (inactive),97%,91%,101%,102%,104%,88%,88%,119%,106%,89%,93%,115%,90%,80%,91%,104%,92%,107%,99%
CNc1cc2c(Nc3cccc(Br)c3)ncnc2cn1,90% (inactive),91%,95%,75%,116%,64%,43%,38%,110%,126%,100%,85%,67%,75%,88%,66%,96%,99%,77%,83%
Nc1nc(Nc2ccc(S(N)(=O)=O)cc2)nn1C(=S)Nc1c(F)cccc1F,90% (inactive),91%,44%,7%,4%,1%,16%,29%,6%,1%,0%,1%,2%,-1%,7%,2%,70%,16%,14%,-1%
O=c1cc(-c2cccc3c2Sc2ccccc2S3)oc(N2CCOCC2)c1,107% (inactive),95%,95%,72%,91%,112%,94%,96%,102%,96%,102%,101%,102%,83%,90%,104%,109%,96%,93%,103%
O=C1NC(=O)/C(=C\c2ccc3nccnc3c2)S1,95% (inactive),85%,67%,27%,124%,103%,56%,21%,109%,107%,95%,80%,98%,96%,88%,76%,94%,99%,89%,92%
CC(=O)O/N=C1\C(=C2\C(=O)Nc3cc(Br)ccc32)Nc2ccccc21,92% (inactive),99%,77%,93%,79%,32%,92%,84%,123%,119%,98%,95%,6%,-1%,85%,89%,100%,90%,100%,98%
CC(C)n1cnc2c(NCc3ccccc3)nc(NCCCO)nc21,98% (inactive),95%,130%,88%,102%,83%,69%,51%,109%,100%,94%,90%,96%,92%,88%,92%,96%,93%,105%,101%
O=C1c2ccccc2-[n+]2ccc3c([nH]c4ccccc43)c21,98% (inactive),91%,92%,53%,101%,97%,90%,88%,126%,115%,89%,86%,89%,75%,77%,70%,89%,88%,104%,107%
Cc1cncc2cccc(S(=O)(=O)N3CCCN(C(=O)CN)C[C@H]3C)c12,98% (inactive),92%,57%,13%,122%,55%,95%,76%,34%,14%,1%,-1%,91%,90%,89%,70%,90%,82%,83%,95%
COc1ccc(OC)c2c(=S)c3ccccc3[nH]c12,99% (inactive),95%,83%,83%,79%,105%,85%,80%,122%,102%,86%,95%,110%,96%,69%,82%,99%,92%,108%,93%
CCOc1cc2ncnc(Nc3cccc(Br)c3)c2cc1OCC,87% (inactive),100%,98%,78%,110%,58%,24%,12%,94%,95%,91%,70%,30%,1%,101%,57%,103%,100%,51%,16%
